Bioassay records deposited in PubChem BioAssay by National Center for Advancing Translational Sciences (NCATS).
MARV entry inh: qHTS for inhibitors of binding or entry into cells for Marburg Virus; Marburg virus pseudotyped entry inhibition, cell reporter; Potency, µM (doses to about 37.8 µM), for inactives: top-dose activity change, negative = inhibition, most hits filed as inhibitors; hit rate 1.8% among 300,000; AID 540276, 2011; calls by dose curve; tested in HEK293 cells; also: potency is read from the fitted curve at half-maximal effect
Vaccinia Venus: qHTS for Stage-Specific Inhibitors of Vaccinia Orthopoxvirus: Venus Reporter Primary qHTS. AID 720580, 2013. Potency, µM (doses to about 36.5 µM), for inactives: at the highest dose activity change, negative = inhibition, most hits filed as inhibitors. Vaccinia virus Venus reporter expression, fluorescence. hit rate 0.46% among 330,000; calls by dose curve; tested in A549 cells; also: potency is read from the fitted curve at half-maximal effect; nearly all actives have a fitted effect of over 30% in size
HCV inh: qHTS Assay for Inhibitors of Hepatitis C Virus (HCV); Huh7.5.1 HCVcc-Cre infection, luciferase reporter, 44 h; hit rate 3.4% among 340,000; Potency, µM (highest dose often 41.8 µM), without a hit: top-dose activity change, negative = inhibition, actives largely listed as inhibitors; active = well fitted inhibition curve with a large enough effect; inconclusive = small, poorly fitted or top-dose-only effect, or another doubt; inactive = no such curve, though single readings can be large or run the other way; also: potency is read from the fitted curve at half-maximal effect
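Compounds are dispensed onto cells plated 4 h earlier at 1,000 per well, with HCVcc-Cre virus (about 0.5 moi) added next. Following 44 h of culture, luminescent signal is measured for 15 sec after 15 min with substrate at room temperature.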
Vaccinia mCherry: qHTS for Stage-Specific Inhibitors of Vaccinia Orthopoxvirus: mCherry Reporter Primary qHTS; Vaccinia virus mCherry reporter infection, fluorescence; Potency, µM (titrated, usually from 36.5 µM), inactives show at the highest dose activity change, negative = inhibition, actives largely listed as inhibitors; hit rate 0.63% among 310,000; AID 720579, 2013; calls by dose curve; tested in A549 cells; also: potency is read from the fitted curve at half-maximal effect; nearly all actives have a fitted effect of over 35% in size
Lassa entry inh: qHTS for Inhibitors of binding or entry into cells for Lassa Virus; Lassa virus pseudotype entry inhibition, cell reporter; Potency, µM (highest dose often 37.9 µM), without a hit: top-dose activity change, negative = inhibition, hits mostly inhibitors; hit rate 1.2% among 300,000; AID 540256, 2011; calls by dose curve; tested in HEK293 cells; also: potency is read from the fitted curve at half-maximal effect; nearly all actives have a fitted effect of over 50% in size
HCMV antiviral: qHTS Assay for inhibitors of the human cytomegalovirus (HCMV); HFF cells, HCMV-luciferase reporter, 72 h; active compounds read low; activity change, negative = inhibition, % at 57.5 µM; hit rate 4.5% among 410,000; AID 1259415, 2018; in the data active = activity change below about -60%; inconclusive = no clear call, values can overlap the other calls; inactive = above about -39%
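Compounds were evaluated in HFFs infected with an HCMV luciferase reporter virus (MOI 1 PFU/cell). Luciferase in lysates collected 72 h post infection served as the replication measure.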
* hit, by the source's call; i = inactive; u = inconclusive; x = not tested or not shown; [ ] = another dose, or the depositor's remark. A selection: hits, their analogues and other compounds. The true share with any hit is near 7.8%. % is scaled to controls: 0 for no effect and ±100 for the full control effect.

SMILES	MARV entry inh	Vaccinia Venus	HCV inh	Vaccinia mCherry	Lassa entry inh	HCMV antiviral
C(=C\c1c[nH]c2ccccc12)/c1ccnc2ccccc12	x	-29%	x	u	x	x
CC(=O)Oc1ccccc1C(=O)Nc1ccccc1	x	x	x	x	x	-17
CCN(Cc1ccccc1)S(=O)(=O)c1ccc(C(=O)N(CCCN(C)C)c2nc3cc4c(cc3s2)OCCO4)cc1	u	u	11µM*	-27%	u	-34
Fc1ccc([C@@H]2CCNC[C@H]2COc2ccc3c(c2)OCO3)cc1	16µM*	u	u	u	u	u
COc1ccc(C=C(C#N)c2ccc(OC)cc2)cc1	7.9µM*	-23%	u	-9%	u	-16
COCOc1cc(OC)ccc1C(=O)C=Cc1ccc([N+](=O)[O-])cc1	-19%[14.2 µM]	x	x	x	u	x
CCc1ccccc1NC(=O)CSc1nnc(-c2cc(OC)c(OC)c(OC)c2)o1	9%[46.1 µM]	-14%	x	-19%	6%[46.1 µM]	11
COc1ccc(OC)c2sc(N(Cc3cccnc3)C(=O)c3ccc(C(C)=O)cc3)nc12	x	-12%	x	-24%	u	0
Cc1ccc(C)c(NC(=O)CSc2n[nH]c(-c3ccccn3)n2)c1	u	u	u	7.9µM*	u	u
CCOC(=O)c1c(C)[nH]c(C)c1S(=O)(=O)N(C)CC(=O)Nc1ccc(C)cc1Br	x	-1%	x	-14%	-19%[46.1 µM]	-17
COc1cccc(-n2c(-c3cccc(F)c3)nc3c(cnn3-c3ccc(C)cc3)c2=O)c1	u	-14%	x	-5%	-2%[46.1 µM]	-28
COc1ccc(NC(=O)NCc2cccn2Cc2ccc(F)cc2)cc1OC	-4%[46.1 µM]	u	x	u	-3%[46.1 µM]	-17
O=C(Nc1cccnc1)c1c(F)c(F)c(F)c(F)c1F	8%	-29%	-30%	-29%	7%	-1
CC(C)(C)c1ccc(O[C@@H]2[C@H](O)CO[C@@H]2C=CC#Cc2ccccc2)cc1	-9%[14.2 µM]	x	x	x	x	x
NC(=O)c1cnn2c(-c3ccc(Cl)cc3Cl)ccnc12	7%[46.1 µM]	-7%	-3%	i	u	x
C1=C(c2c[nH]c3ccccc23)CCNC1	3%	x	x	x	x	22
COC(=O)C1=C(c2ccc(OC(F)(F)F)cc2)C[C@@H]2CC[C@H]1N2C(=O)N1CCC(C)CC1	x	u	u	-25%	x	-64*
Cc1cc(C)cc(NC(=O)Cn2nnc(C(=O)Nc3cc(C)cc(C)c3)c2N)c1	-30%[46.1 µM]	-18%	x	-11%	-17%[46.1 µM]	-83*
NC(C(=O)O)C1ON=C(Cl)C1O (stereo not given)	-2%	-26%	u	-8%	-12%	-86*
c1nc(N2CCOCC2)c2c3c(sc2n1)CCCC3	4%	x	u	x	0%	-65*
Cc1cc(=O)oc2cc(CN3C(=O)C(=O)c4cc(F)ccc43)ccc12	x	x	x	x	x	-39
Cc1nnc(SC(C)C(=O)N2CCc3ccccc32)s1 (stereo not given)	u	-25%	18%	x	3%	-33
Cc1ccc(N=Nc2c(N)[nH]n3c(=O)cc(-c4ccccc4)nc23)cc1	u	0%	13µM*	6%	1%	-81*
COc1cccc(-c2cc(C(=O)Nc3cnn(Cc4ccc(Cl)cc4Cl)c3)no2)c1	-7%[46.1 µM]	11µM*	x	u	u	u
O=C(NCc1ccccc1)C1=C[C@H](c2csc3ccccc23)C[C@H](OCCCCO)O1	x	u	-40%	-24%	x	-95*
SMILES	MARV entry inh	Vaccinia Venus	HCV inh	Vaccinia mCherry	Lassa entry inh	HCMV antiviral
COC(=O)C1=C[C@H]([C@@H](C)[C@H](OC)c2ccccc2Br)[C@H]2[C@H]1c1ccccc1N2C	-16%[14.2 µM]	x	x	x	u	x
CCOC(=O)Cn1nc(/C=C/c2ccc(OC)cc2)ccc1=O	-7%	0%	7%	0%	7%	-106*
C=C1NN(Cc2ccc(OC)cc2)C(=O)N1c1ccccc1	x	-5%	x	-14%	x	x
Cc1ccc(-c2csc(N3CCN(CCCn4c(C(F)(F)F)nc5ccccc54)CC3)n2)cc1	x	-26%	5%	-21%	x	u
COc1cc(NS(=O)(=O)c2cc(Br)cc3c2N(C(=O)C2CC2)CC3)cc(OC)c1	x	u	x	18µM*	3.5µM*	31
Cc1ccc(NC(=O)Cn2c(=O)n(CCCCC(=O)NCc3ccc4c(c3)OCO4)c(=O)c3ccccc32)cc1	2%[46.1 µM]	-5%	x	-12%	u	-23
CCOc1ccc(N(CC(=O)Nc2cccc(Cl)c2)S(=O)(=O)c2c(C)noc2C)cc1	-4%	-27%	13µM*	-16%	x	1
Cc1cc(N2CCC(C)CC2)n2ncc(-c3ccccc3)c2n1	u	-25%	u	x	u	-64*
CCSc1nc2c(c(=O)n(C)c(=O)n2C)n1Cc1ccc(Cl)cc1	-4%	-4%	u	-9%	-9%	-28
Clc1ccc(CN2CCN(c3ncnc4scc(-c5cccs5)c34)CC2)cc1	u	x	u	x	u	-98*
COC(=O)c1cc(C(=O)N2CCN(c3cccc(C)c3C)CC2)cc([N+](=O)[O-])c1	4.5µM*	-24%	u	u	-23%	9
Cc1ccc(C(=O)NNC(=O)CSc2n[nH]c(-c3cccnc3)n2)cc1	4%[46.1 µM]	-18%	-6%	0%	2%	-104*
CC(C(=O)NC1CCCC1)n1c(-c2ccccn2)nc2ccccc21 (stereo not given)	x	-2%	x	17%	x	-12
CSc1nnc(NC(=O)c2cc(=O)c3cc(C)cc(C)c3o2)s1	-2%	-4%	-11%	-3%	5%	-20
